# According to PubChem BioAssay (Tox21):
# Values without a mark were called inactive. Results filed as inconclusive are left out. A call without a number means that no potency is given here. The source made the active and inactive calls. Calls follow the shape of the full dose curve.
# Columns and labels:
# [1] = biological target: Acetylcholinesterase (Homo sapiens) (UniProt P22303); assay: Acetylcholinesterase (AChE) small molecule antagonists: colormetric cell-based qHTS assay (AID 1347395); also: nearly all actives have a fitted effect of over 30% in size; also: potency is read from the fitted curve at half-maximal effect
# Procedure, shortened: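 AChE inhibition read colorimetrically via DTNB–thiocholine in SH-SY5Y cells. Compound 30 min, substrate 90 min, both 37 C.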
# [2] = biological target: Acetylcholinesterase (Homo sapiens) (UniProt P22303); assay: Acetylcholinesterase (AChE) small molecule antagonists: enzyme-based qHTS assay (AID 1347397); conditions: Potency: AChE enzyme activity inhibition; outcome: AChE enzyme activity inhibition; also: nearly all actives have a fitted effect of over 55% in size
# Procedure, shortened: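 Recombinant human AChE (50 mU/mL) preincubated with compound 30 min at room temperature; acetylthiocholine plus DTNB then added, and thiocholine formation read colorimetrically after 10 min at room temperature. DMSO served as vehicle control.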
# [3] = biological target: Acetylcholinesterase (Homo sapiens) (UniProt P22303); assay: Acetylcholinesterase (AChE) small molecule antagonists: fluorescence cell-based qHTS assay (AID 1347398); conditions: Potency: AChE activity; outcome: AChE activity; also: nearly all actives have a fitted effect of over 50% in size
# Procedure, shortened: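 SH-SY5Y cells (2000/well), attached overnight, incubated with compound 30 min at 37 C. Acetylthiocholine plus Thiolite Green then added for 40 min at room temperature. Thiocholine fluorescence (Ex/Em 490/520 nm) reports cellular AChE activity.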
# [4] = biological target: Acetylcholinesterase (Homo sapiens) (UniProt P22303); assay: Acetylcholinesterase (AChE) small molecule antagonists: enzyme-based qHTS assay with human liver microsomes (AID 1347399); conditions: Potency: qHTS inhibition; outcome: qHTS inhibition; also: nearly all actives have a fitted effect of over 60% in size
# Procedure, shortened: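 Recombinant human AChE (50 mU/mL in the enzyme mix) and human liver microsomes (0.25 mg/mL final) were preincubated with compound and NADPH (0.25 mg/mL final) for 30 min at 37 C. Acetylthiocholine/DTNB was then added; thiocholine was read colorimetrically after 10 min at room temperature.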
# Acetylcholinesterase (Homo sapiens), sequence (P22303 whole entry, looked up): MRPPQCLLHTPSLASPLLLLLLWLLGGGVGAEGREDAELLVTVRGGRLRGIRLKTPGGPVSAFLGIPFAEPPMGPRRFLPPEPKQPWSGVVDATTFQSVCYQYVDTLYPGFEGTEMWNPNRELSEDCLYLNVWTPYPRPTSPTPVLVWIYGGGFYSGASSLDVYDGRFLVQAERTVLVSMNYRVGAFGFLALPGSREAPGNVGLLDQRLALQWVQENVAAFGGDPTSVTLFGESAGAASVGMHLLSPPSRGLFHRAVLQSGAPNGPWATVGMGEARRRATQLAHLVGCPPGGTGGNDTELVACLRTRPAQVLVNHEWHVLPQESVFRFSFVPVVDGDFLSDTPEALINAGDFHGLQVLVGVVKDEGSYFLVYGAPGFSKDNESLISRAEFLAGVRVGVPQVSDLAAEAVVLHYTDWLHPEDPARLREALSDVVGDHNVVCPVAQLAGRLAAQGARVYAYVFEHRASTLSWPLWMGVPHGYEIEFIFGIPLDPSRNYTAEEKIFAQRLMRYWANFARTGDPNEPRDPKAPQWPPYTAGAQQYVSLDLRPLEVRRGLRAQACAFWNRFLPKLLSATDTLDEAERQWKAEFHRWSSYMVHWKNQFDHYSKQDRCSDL
structure (smiles),measurement,setting,value
CCCCCCCCCC(=O)N(C)C,Potency,[1],inactive
same,Potency,[2],inactive
same,Potency,[3],inactive
Cc1cc(CCN2CCN(c3nsc4ccccc34)CC2)cc2c1NC(=O)CC2(C)C,outcome,[1],inactive
same,outcome,[2],inactive
CC/C=C/CCCCCCCCCCOC(C)=O,Potency,[1],inactive
same,Potency,[2],inactive
same,Potency,[3],inactive
CCOC(=O)c1ccc(N(C)C)cc1,Potency,[1],inactive
same,Potency,[2],inactive
same,Potency,[3],inactive
C/C=C/C(=O)CC,"activity, negative = inhibition",[1],0.402% [at 23.6 µM]
same,"activity change, negative = inhibition",[2],0.0718% [at 23.6 µM]
same,"activity change, negative = inhibition",[3],-7.93% [at 23.8 µM]
CCC(C)C(=O)OC (stereo unspecified),Potency,[1],inactive
same,Potency,[2],inactive
same,Potency,[3],inactive
same,Potency,[4],inactive
CC(C)(C)NCC(O)COc1cccc2c1C[C@H](O)[C@H](O)C2 (stereo partly specified),Potency,[1],inactive
same,Potency,[2],inactive
same,Potency,[3],inactive
O=C(CCCCCCC(=O)Nc1ccccc1)NO,Potency,[1],inactive
same,Potency,[2],inactive
same,Potency,[3],inactive
CCCCN1CCCC1C(=O)Nc1c(C)cc(C)cc1C (stereo unspecified),Potency,[1],inactive
same,Potency,[2],inactive
same,Potency,[3],inactive
CNC(=O)c1c(I)c(NC(C)=O)c(I)c(C(=O)O)c1I,Potency,[1],inactive
same,Potency,[2],inactive
CCCCCCCCCCCCSCCOCCO,Potency,[1],inactive
same,Potency,[2],inactive
C[C@]12CC[C@H]3C(=CCc4cc(O)ccc43)[C@@H]1CCC2=O,Potency,[1],inactive
same,Potency,[2],inactive
same,Potency,[3],inactive
C1=COCCC1,Potency,[1],inactive
same,Potency,[2],inactive
same,Potency,[3],inactive
OCCCO,Potency,[1],inactive
same,Potency,[2],inactive
same,Potency,[3],inactive
COc1ccc2c(c1OC)C(=O)O[C@@H]2[C@H]1c2c(cc3c(c2OC)OCO3)CCN1C,Potency,[1],inactive
same,Potency,[2],inactive
OCCC(F)(F)C(F)(F)C(F)(F)C(F)(F)C(F)(F)C(F)(F)C(F)(F)C(F)(F)F,Potency,[1],inactive
same,Potency,[2],inactive
same,Potency,[3],inactive
OCCN1CCOCC1,Potency,[1],inactive
same,Potency,[2],inactive
same,Potency,[3],inactive
CC(C)(C)C1CCC(=O)CC1,Potency,[1],inactive
same,Potency,[2],inactive
same,Potency,[3],inactive
C/C(=N/NC(=O)c1ccncc1)C(=O)O,Potency,[1],inactive
same,Potency,[2],inactive
N#CCN(CC#N)CCN(CC#N)CC#N,Potency,[1],inactive
same,Potency,[2],inactive
same,Potency,[3],inactive
CCCCCCCCCCCCCCCCCCCl,"activity, negative = inhibition",[1],-3.15% [at 10.5 µM]
same,"activity change, negative = inhibition",[2],-0.128% [at 10.5 µM]
same,"activity change, negative = inhibition",[3],5.41% [at 10.5 µM]
same,"activity change, negative = inhibition",[4],0.243% [at 10.5 µM]
Nc1ccc(NC(=O)c2ccc(N)cc2)cc1,Potency,[1],inactive
same,Potency,[2],inactive
same,Potency,[3],inactive
CCn1c(=O)c2c(nc(/C=C/c3ccc(OC)c(OC)c3)n2C)n(CC)c1=O,Potency,[1],inactive
same,Potency,[2],inactive
same,Potency,[3],inactive
CCCN(CCC)c1c([N+](=O)[O-])cc(C(F)(F)F)c(N)c1[N+](=O)[O-],Potency,[1],inactive
same,Potency,[2],inactive
same,Potency,[3],inactive
N=C(N)S(=O)O,Potency,[1],inactive
same,Potency,[2],inactive
same,Potency,[3],inactive
O=C(O)C1CCC1,Potency,[1],inactive
same,Potency,[2],inactive
same,Potency,[3],inactive
COc1ccc(C(=O)c2ccc(OC)cc2O)c(O)c1,Potency,[1],inactive
same,Potency,[2],inactive
same,Potency,[3],inactive
CCC(C)CCCC(C)(C)O (stereo unspecified),Potency,[1],inactive
same,Potency,[2],inactive
same,Potency,[3],inactive
same,Potency,[4],inactive
COc1cc(N)c(Cl)cc1C(=O)NC1CCN(Cc2ccccc2)CC1,Potency,[1],17.4 µM (active)
c1ccc2sc(SN(C3CCCCC3)C3CCCCC3)nc2c1,Potency,[1],inactive
same,Potency,[2],inactive
same,Potency,[3],inactive
CCCOC(=O)c1ccc(N)cc1,Potency,[1],inactive
same,Potency,[2],inactive
same,Potency,[3],inactive
Nc1nc(CC(=O)O)cs1,Potency,[1],inactive
same,Potency,[2],inactive
same,Potency,[3],inactive
CCCCCCCCCCCCN(CCCCCCCCCCCC)CCCCCCCCCCCC,Potency,[1],inactive
same,Potency,[2],inactive
same,Potency,[3],inactive
Cn1cc(C(=O)[C@@H]2CCc3nc[nH]c3C2)c2ccccc21,Potency,[1],inactive
same,Potency,[2],inactive
same,Potency,[3],inactive
CCOc1ccccc1O[C@H](c1ccccc1)[C@H]1CNCCO1,outcome,[1],inactive
same,outcome,[2],inactive
same,outcome,[3],inactive
CCc1ccc(O)c(OC)c1,Potency,[1],inactive
same,Potency,[2],inactive
same,Potency,[3],inactive
c1ccc2occc2c1,Potency,[1],inactive
same,Potency,[2],inactive
same,Potency,[3],inactive
CCCCCCCCCCOCC(O)CN (stereo unspecified),Potency,[1],inactive
same,Potency,[2],inactive
same,Potency,[3],inactive
NC(=O)c1ncn([C@@H]2O[C@H](CO)[C@@H](O)[C@H]2O)c1N,Potency,[1],inactive
same,Potency,[2],inactive
same,Potency,[3],inactive
CCOc1ccc2c(c1)C(C)CC(C)(C)N2 (stereo unspecified),Potency,[1],inactive
same,Potency,[2],inactive
same,Potency,[3],inactive
same,Potency,[4],inactive
Cc1onc(-c2ccccc2)c1-c1ccc(S(N)(=O)=O)cc1,Potency,[1],inactive
same,Potency,[2],inactive
same,Potency,[3],inactive
same,Potency,[4],inactive
COC(=O)C1=C(C)NC(C)=C(C(=O)OC(C)(C)CN(C)CCC(c2ccccc2)c2ccccc2)C1c1cccc([N+](=O)[O-])c1 (stereo unspecified),Potency,[1],inactive
same,Potency,[2],inactive
same,Potency,[3],inactive
same,Potency,[4],inactive
Clc1ccnc(Cl)n1,Potency,[1],inactive
same,Potency,[2],inactive
same,Potency,[3],inactive
same,Potency,[4],inactive
CCCCC(CC)(CO)CO,Potency,[1],inactive
same,Potency,[2],inactive
same,Potency,[3],inactive
same,Potency,[4],inactive
C/C=C(\C)C#N,Potency,[1],inactive
same,Potency,[2],inactive
same,Potency,[3],inactive
same,Potency,[4],inactive
CN(C)CCOCCO,Potency,[1],inactive
same,Potency,[2],inactive
same,Potency,[3],inactive
same,Potency,[4],inactive
CCN(Cc1cccc(S(=O)(=O)O)c1)c1ccc(C(=C2C=CC(=[N+](CC)Cc3cccc(S(=O)(=O)O)c3)C=C2)c2ccc(O)cc2S(=O)(=O)[O-])cc1,Potency,[1],inactive
same,Potency,[2],inactive
same,Potency,[3],inactive
same,Potency,[4],inactive
Oc1ccc2c(c1)Cc1ccccc1-2,Potency,[1],inactive
same,Potency,[2],inactive
same,Potency,[3],inactive
same,Potency,[4],inactive
C=CC1CO1 (stereo unspecified),Potency,[1],inactive
same,Potency,[2],inactive
same,Potency,[3],inactive
same,Potency,[4],inactive
CO/N=C(\C(=O)N[C@@H]1C(=O)N2C(C(=O)O)=C(CSc3nc(=O)c(O)nn3C)CS[C@H]12)c1csc(N)n1,Potency,[1],inactive
same,Potency,[2],inactive
same,Potency,[3],inactive
same,Potency,[4],inactive
CN1C(C)(C)CCCC1(C)C,Potency,[1],inactive
same,Potency,[2],inactive
same,Potency,[3],inactive
same,Potency,[4],inactive
